# Test results taken from PubChem BioAssay (NCATS).
# Values joined by “and” are separate entries in the source; they are usually repeats but may differ in a detail not shown here. Identical values can stand only once. Records with an inconclusive call do not appear. Active and inactive are the calls of the source. Calls follow the shape of the dose curve; as a rule, active = well fitted curve in the direction sought with a large enough effect; inconclusive = small, poorly fitted or top-dose-only effect, or another doubt; inactive = no such curve, though single readings can be large or run the other way.
# Experiment: qHTS Assay for Identifying Gametocytocidal Compounds (AID 743244);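 as to max response: actives lower the fluorescent signal which means gametocytes are killed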
# Details: P. falciparum 3D7 stage III-V gametocytes, alamarBlue, 72 h; max response: active compounds read low
# How it was run: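 Using 20,000 stage III–V 3D7 gametocytes per well, compounds were incubated 72 h under 37 °C/5% CO2. Viability was then assessed by 24 h alamarBlue reduction, measured fluorometrically at 525/598 nm.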
# % is scaled to controls: 0 for no effect and ±100 for the full control effect; potency is read from the fitted curve at half-maximal effect.
SMILES,max response,Potency
O=C(O)c1ccc(NC(=O)[C@H](Cc2ccc(O)cc2)NC(=O)c2ccccc2)cc1,0.0398% (inactive),–
CNCC(O)c1ccc(OC(=O)C(C)(C)C)c(OC(=O)C(C)(C)C)c1 (configuration not stated),-11.6% (inactive),–
CC(=O)[C@@]1(O)CC[C@H]2[C@@H]3C=C(Cl)C4=CC(=O)[C@@H]5C[C@@H]5[C@]4(C)[C@H]3CC[C@@]21C,3.29% (inactive),–
CC(C)OC(=O)Nc1ccc2nc(-c3cscn3)[nH]c2c1,-0.783% (inactive),–
Cc1ncc(C[n+]2csc(CCO)c2C)c(N)n1,2.57% (inactive),–
O=C(Cc1cccs1)N[C@@H]1C(=O)N2C(C(=O)[O-])=C(C[n+]3ccccc3)CS[C@H]12,7.46% (inactive),–
CCOC(=O)Oc1c(OC)cc(C(=O)O[C@@H]2C[C@@H]3CN4CCc5c([nH]c6cc(OC)ccc56)[C@H]4C[C@@H]3[C@H](C(=O)OC)[C@H]2OC)cc1OC,3.15% (inactive),–
CCCOc1cc(N)ccc1C(=O)OCCN(CC)CC,-20.2% (inactive),–
O=C(O)C1=C(CSc2nnnn2CS(=O)(=O)O)CS[C@@H]2[C@H](NC(=O)[C@H](O)c3ccccc3)C(=O)N12,-5.8% (inactive),–
O=C(OC[C@H]1O[C@](O)(COC(=O)c2cccnc2)[C@@H](OC(=O)c2cccnc2)[C@@H]1OC(=O)c1cccnc1)c1cccnc1,-9.26% (inactive),–
FCOC(C(F)(F)F)C(F)(F)F,-7.47% (inactive),–
CCc1ccc(S(=O)(=O)O)cc1,-6.98% (inactive),–
CSc1nc2cc(Oc3cccc(Cl)c3Cl)c(Cl)cc2[nH]1,0.358% (inactive),–
NC[C@H]1O[C@H](O[C@H]2[C@H](O)[C@@H](O[C@H]3O[C@H](CO)[C@@H](O)[C@H](N)[C@H]3O)[C@H](N)C[C@@H]2N)[C@H](O)[C@@H](O)[C@@H]1O,19.4% (inactive),–
[O]=[Bi][O]C(=O)[O][Bi]=[O],-0.353% (inactive),–
O=C(NNCS(=O)(=O)O)c1ccncc1,-7.51% (inactive),–
CC[C@@H](C)[C@H](N)C(=O)O,-5.92% (inactive),–
CCCCCCCCCCCC(=O)OCC(O)CO (configuration not stated),3.54% (inactive),–
CCCCCCOC(=O)c1cccnc1,30.2% (inactive),–

SMILES,max response,Potency
C[Se]CC[C@H](N)C(=O)O,8.55% (inactive),–
C=C1c2c(Cl)ccc(O)c2C(O)=C2C(=O)[C@]3(O)C(O)=C(C(N)=O)C(=O)[C@@H](N(C)C)[C@@H]3[C@@H](O)[C@H]12,2.94% (inactive),–
CCc1ncnc2cc(OC)c(OC)cc12,-4.33% (inactive),–
CCN(CC)CCC(=O)N1c2ccccc2Sc2ccc(Cl)cc21,2.51% (inactive),–
CN(C)CCCSc1ccccc1NC(=O)/C=C/c1ccccc1,-4.09% (inactive),–
CCN(CC)CCOC(=O)c1cccnc1,6.67% (inactive),–
CC[C@@H]1/C=C(\C)C[C@H](C)C[C@H](OC)[C@H]2O[C@@](O)(C(=O)C(=O)N3CCCC[C@H]3C(=O)O[C@H](/C(C)=C/[C@@H]3CC[C@@H](Cl)[C@H](OC)C3)[C@H](C)[C@@H](O)CC1=O)[C@H](C)C[C@@H]2OC,-7.71% (inactive),–
[O]=[Bi][O][Bi]=[O],11.3% (inactive),–
O=C1c2c(O)cccc2[C@H]([C@@H]2O[C@H](CO)[C@@H](O)[C@H](O)[C@H]2O)c2cc(CO)cc(O)c21,-5.95% (inactive) and -4.23% (inactive),–
CC1CS(=O)(=O)CCN1/N=C/c1ccc([N+](=O)[O-])o1 (configuration not stated),–,14.1 µM (active)
O=[n+]1ccn([O-])c2ccccc21,-5.38% (inactive),–
CC(CCc1ccc(O)cc1)NCC(O)c1ccc(O)cc1 (configuration not stated),16.5% (inactive),–
CCOc1ccc(NC(=S)Nc2ccc(OCC)cc2)cc1,1.34% (inactive),–
NC(=O)[C@@H]1C[C@]2(NC(=O)NC2=O)c2cc(F)ccc2O1,-13.1% (inactive),–
O=C1c2ccccc2C(=O)C1c1ccc(F)cc1,5.59% (inactive),–
COc1ccc2cc([C@H](C)CO)ccc2c1,13.6% (inactive),–
CCOc1cc(-c2nccc3cc(OC)c(OC)cc23)cc(OCC)c1OCC,-3.95% (inactive),–
Cc1c(Cl)cccc1Nc1ncccc1C(=O)O,-5.77% (inactive),–
